# LANA-H2B inh = blockers of LANA interaction with H2A/H2B – biochemical, FP readout, HTS, primary screen. inhibition, % (concentration not given with the values). cell-free LANA-H2A/H2B peptide, fluorescence polarization. 320,000 tested, 0.6% active. AID 2629, 2010; in the data active = inhibition mostly above about 10%, no sharp cut-off; inactive = mostly below about 6.7%
# Rtt109 Vps75 = inhibitors of C. albicans Rtt109/Vps75 HAT, primary screen, biochemical, ThioGlo CoA-SH fluorescence, plate reader; AID 540336, 2011; purified Rtt109/Vps75, 4 h; 330,000 tested, 0.16% active; Histone acetyltransferase RTT109 (Candida albicans (strain SC5314 / ATCC MYA-2876)), …; inhibition, % at 34.9 µM;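 active = inhibition of at least 50% in every replicate; inconclusive = best replicate reaches 50% inhibition but some replicates fall short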
# ABHD5 PLIN5 PPI = ABHD5-PLIN5 interaction inhibitors, primary screen, cell lysate, split luciferase complementation, luminescence. inhibition, % at 4 µM. 360,000 tested, 0.78% active. Split G. princeps luciferase complementation, 4 h;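 active = inhibition above the mean inhibition across every tested compound plus 3 SD, cut at about 22% in these data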;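 also: 0% = DMSO only wells and the 100% control is not disclosed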
# ALR H2O2 inh = inhibitors of human ALR sulfhydryl oxidase, primary screen, biochemical, H2O2 detection, HRP-luminol luminescence, single point; FAD-linked sulfhydryl oxidase ALR (Homo sapiens), P55789; purified ALR, DTT oxidation; inhibition, % (concentration not given with the values); 290,000 tested, 3.8% active; AID 485317, 2010;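 active = mean replicate inhibition above about 79%, with every replicate also reaching it, limit read from the data; inconclusive = only one of the two criteria met; inactive = mean below limit and not every replicate reaching it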
# Target sequence (P55789 whole entry, looked up): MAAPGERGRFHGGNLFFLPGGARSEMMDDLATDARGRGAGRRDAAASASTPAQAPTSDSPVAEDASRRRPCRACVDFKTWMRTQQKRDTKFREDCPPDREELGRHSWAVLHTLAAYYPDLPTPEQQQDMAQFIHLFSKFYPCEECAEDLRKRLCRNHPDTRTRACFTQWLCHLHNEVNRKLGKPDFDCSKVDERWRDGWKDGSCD
# PRMT1 FP inh = PRMT1 methyltransferase inhibitors, primary screen, biochemical, fluorescence polarization. Protein arginine N-methyltransferase 1 (Homo sapiens), Q99873. recombinant PRMT1, activity-based probe fluorescence polarization. inhibition, % at 2.79 µM. 370,000 tested, 1.3% active. AID 652257, 2013;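 active = inhibition above about 21% made by adding two undisclosed values, limit read from the data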
# Target sequence (Q99873 whole entry, looked up): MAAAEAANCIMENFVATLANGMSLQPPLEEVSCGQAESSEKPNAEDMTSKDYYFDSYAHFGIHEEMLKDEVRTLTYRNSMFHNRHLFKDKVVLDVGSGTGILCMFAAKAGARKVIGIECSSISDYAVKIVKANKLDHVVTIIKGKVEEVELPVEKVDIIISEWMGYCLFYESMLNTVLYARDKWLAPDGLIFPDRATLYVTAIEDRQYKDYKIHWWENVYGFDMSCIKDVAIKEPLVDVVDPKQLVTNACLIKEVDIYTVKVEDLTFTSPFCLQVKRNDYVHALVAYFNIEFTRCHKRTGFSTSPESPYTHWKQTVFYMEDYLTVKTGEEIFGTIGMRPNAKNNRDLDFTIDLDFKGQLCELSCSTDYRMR
# rCAG binder = binders of r(CAG) RNA repeats, primary screen, biochemical, fluorescence. 370,000 tested, 1.3% active. inhibition, % at 3 µM. AID 651821, 2012. r(CAG) RNA repeat, TO-PRO-1 dye displacement fluorescence;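 active = inhibition above the plate cutoff, the mean of all test compounds on that plate plus 3 SD, cut at about 35% in these data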;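 also: 0% = DMSO alone and 100% = 100 µM mitoxantrone as full dye displacement; higher means more dye released from RNA so lower well fluorescence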
# An asterisk follows results filed as active; i = inactive; ? = inconclusive; / = no result shown; + = active, no number. The list is not random: actives were taken first. Their share in the collection is about 5.9%.
SMILES,LANA-H2B inh,Rtt109 Vps75,ABHD5 PLIN5 PPI,ALR H2O2 inh,PRMT1 FP inh,rCAG binder
C/C(=N\NC(=O)COc1ccccc1)c1ccc(O)cc1,0,2,4,100*,-2,-3
O=C(CSc1nc2ccc(Cl)cc2[nH]1)Nc1ccc2[nH]c(=O)[nH]c2c1,3,12,-5,98*,5,12
Cc1cccc(N2C(=O)CN(Cc3sccc3C)C2=S)c1,2,-9,7,-4,0,-3
COc1ccc(-c2nnn3c2Cn2c4ccccc4c(=O)n2[C@@H](C(C)C)C3)cc1,/,/,/,/,-5,5
COC(=O)C1CN(Cc2cn(Cc3ccccc3)nn2)CCS(=O)(=O)N1Cc1ccc(F)cc1 (stereo not given),/,/,/,/,-1,2
O=C1C(=O)N(CCO)C(c2ccccc2[N+](=O)[O-])/C1=C(\O)c1ccccc1 (stereo not given),-2,5,-4,-10,7,3
Nc1ccc(N2CCCCCC2)cc1,4,/,/,99*,/,/
CCCCN(C)CC(O)Cn1cc(/C=C/C(=O)c2cccs2)c2ccccc21 (stereo not given),+,15,17,-5,/,/
CCN1CCN(C(c2ccccc2)c2nnnn2CCc2ccc(OC)c(OC)c2)CC1 (stereo not given),15*,1,-7,-9,6,0
Fc1ccc(Nc2nnc(C(F)(F)F)s2)cc1,-1,4,0,6,1,-1
COc1cc(/C=N/NC(=O)C(C)n2nnc3ccccc32)ccc1O (stereo not given),3,7,-6,97*,-1,4
CCOc1cc(/C=N/NC(=O)C2CCCC2)ccc1O,2,-1,0,99*,1,-3
CCN(CC)c1ccc(N=Cc2ccccc2[N+](=O)[O-])cc1,5,-1,-9,87*,20,8
CN1C[C@@H](CO)O[C@@H](n2cnc3c(N4CCOCC4)ncnc32)C1,/,/,-5,/,5,0
O=C(CCN1CCOCC1)c1ccc2c(c1)OCCO2,-5,6,11,50,24*,-1
Cc1ccc(/C=c2\sc3nc(-c4cccnc4)nn3c2=O)cc1,2,4,-2,91*,1,26
Cc1ccccc1NC(=O)c1cc(-c2ccco2)nc2ccccc12,/,/,15,/,1,5
COc1ccccc1CCC[C@H](CCS(=O)(=O)C(C)C)CC1CCCCC1,/,/,/,/,2,4
CCN(CC)c1ccc(/C=N/Nc2nc(C)cc(C)n2)cc1,-4,/,3,98*,-3,-5
CCOc1cc(/C=C2/C(=N)N3N=C(C)SC3=NC2=O)ccc1OS(=O)(=O)c1ccc(C)cc1,-2,4,4,20,2,12
CCOCCCn1c(=NC(=O)c2cccs2)c(C#N)cc2c(=O)n3ccccc3nc21,35*,i,8,/,0,-2
Cc1nnc(NC(=O)c2sc3nc(-c4cccs4)cc(C(F)(F)F)c3c2N)s1,8,-5,0,-1,0,42*
C=CCCC(=O)N1CCC(C(=O)NC2CCCc3ccccc32)CC1 (stereo not given),/,/,/,/,0,3
COc1ccc(-c2nc(CS(=O)CC(=O)NC(C)CCc3ccccc3)c(C)o2)cc1OC (stereo not given),-1,7,-9,99*,12,-2
Cc1ccccc1-c1nc(CS(=O)CC(=O)NCCCN(C)c2ccccc2)c(C)o1 (stereo not given),-4,1,4,99*,14,0
SMILES,LANA-H2B inh,Rtt109 Vps75,ABHD5 PLIN5 PPI,ALR H2O2 inh,PRMT1 FP inh,rCAG binder
CC1(C)Cc2c(sc3c2c(=N)n(Cc2ccco2)c(=O)n3CC(=O)Nc2ccccc2)CO1,-4,20,15,-3,5,14
CCN(CC)c1ccc(/C=C2\CCC(/C=N/NC(=O)c3ccc(=O)n(C)c3)=C2N2CCOCC2)cc1,-9,/,1,100*,0,-1
Cc1nn(-c2ccccc2)c(Cl)c1C(=O)NCC1CCCO1 (stereo not given),24*,0,3,/,-2,1
O=S(=O)(c1ccccc1)n1cc(-c2cccc3nccn23)c2ccccc21,/,/,2,/,0,7
Cc1cc(C(=O)Nc2ccc(F)cc2)n(-c2ccccc2)n1,/,/,/,/,0,3
Cc1c(C(C)c2ccccc2O)c2ccccc2n1C (stereo not given),/,/,/,/,10,6
Nc1ccc2c(c1)nc(Cc1ccccc1)n2CCO,2,-1,-1,97*,2,-1
CC1=CC(=Nc2c(C)n(C)n(-c3ccccc3)c2=O)C=CC1=O,3,/,/,/,/,/
COC(=O)Nc1cc(C(=O)c2ccc(Cl)cc2Cl)c[nH]1,-3,-3,5,24,24*,9
Cc1ccc2nc(N(CCCN(C)C)C(=O)CCc3ccccc3)sc2c1,/,-2,22*,4,2,1
O=C(NCCN1CCN(c2cccc(Cl)c2)CC1)C1CCCN(S(=O)(=O)c2cnc[nH]2)C1 (stereo not given),3,-7,6,96*,2,1
O=C(OCc1cn(Cc2ccccc2Cl)nn1)N1CCOCC1,/,/,/,/,-6,3
O=C1Nc2ccccc2Nc2ccccc21,1,-1,-9,4,1,1
O=C1CC(N2CCc3ccccc32)C(=O)N1c1ccc(F)cc1 (stereo not given),0,7,-5,99*,-2,1
CCOC(=O)c1ccc(NC(=O)CSc2nc3c(c(=O)n2-c2ccccc2OC)SCC3)cc1,6,5,6,99*,1,2
CC1CCCN(C(=O)CSCC(=O)Nc2nc(-c3cccs3)cs2)C1 (stereo not given),-8,1,8,6,3,1
CCCC[C@@]1(C2CCCC2)Cc2cc(OCC(=O)O)c(Cl)c(Cl)c2C1=O,2,-2,-5,25,-4,47*
CN(C(=O)c1ccc(N2CCCCC2)c([N+](=O)[O-])c1)C1(C)CCS(=O)(=O)C1 (stereo not given),1,53*,14,-1,-2,-3
CCSc1ncc(Cl)c(C(=O)Nc2ccc(S(=O)(=O)Nc3ncccn3)cc2)n1,1,-6,1,-3,-1,0
Cc1ccc(CCNS(=O)(=O)c2ccc3c(c2)C(C)(C)C(=O)N3C)cc1,12,-3,-4,-3,-6,5
Cc1ccc2c(c1)/C(=C/c1ccccc1C)C(=O)N2,4,9,7,-5,1,-2

# Screens (PubChem BioAssay)
